PLAP activator = human PLAP activation | P05187 | AID 696 | activation fold at 20 µM | purified PLAP enzyme, luminescent substrate read-out; stronger effect = higher value | actives 1.2% (n = 96,000); in the data active = activation fold above about 2
CYP2C19 activ = increases human CYP2C19 enzyme activity. recombinant CYP2C19, luciferin-H EGE luminescence; stronger effect = higher value; 0 = fully inhibited enzyme, 1 = untreated enzyme. activation factor at 5 µM. 96,000 tested, under 10 active. AID 1025;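 active = activation factor of at least 2 at 5 µM in the primary screen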;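 note: 0 = wells with 2.5 mM tranylcypromine and 1 = vehicle-only wells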
CYP2C9 act = CYP2C9 (human) activation. P11712. recombinant CYP2C9, luciferin-H conversion, luminescence; stronger effect = higher value; factor 1 = untreated enzyme, 0 = blocked. activation factor at 5 µM. actives 1.4% (n = 96,000). AID 1024;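 active = activation factor of 2 or more for CYP2C9 at a 5 µM dose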;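 note: 0 = sulfaphenazole-blocked wells and 1 = vehicle-only wells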
Target sequence (P11712 whole entry, looked up): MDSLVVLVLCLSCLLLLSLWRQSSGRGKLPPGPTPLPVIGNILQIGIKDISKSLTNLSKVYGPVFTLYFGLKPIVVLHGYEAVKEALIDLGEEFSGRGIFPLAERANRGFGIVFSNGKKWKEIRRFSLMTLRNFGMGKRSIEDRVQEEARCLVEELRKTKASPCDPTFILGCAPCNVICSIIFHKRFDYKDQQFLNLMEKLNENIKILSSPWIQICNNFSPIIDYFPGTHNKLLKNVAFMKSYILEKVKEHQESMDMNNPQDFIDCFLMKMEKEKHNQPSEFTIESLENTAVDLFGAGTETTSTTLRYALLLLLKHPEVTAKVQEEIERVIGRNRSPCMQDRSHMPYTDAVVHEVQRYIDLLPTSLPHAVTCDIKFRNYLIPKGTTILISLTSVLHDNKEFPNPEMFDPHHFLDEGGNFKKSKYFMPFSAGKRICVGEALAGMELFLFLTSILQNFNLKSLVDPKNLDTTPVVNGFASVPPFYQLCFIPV
CYP2C19 inhib = human CYP2C19 inhibition; P33261; CYP2C19 Supersomes, luciferin-H EGE luminescence, 30 min; inhibition, % at 5 µM; actives 21% (n = 96,000); AID 778;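 active = CYP2C19 inhibition above a set limit at 5 µM in the primary screen, cut at about 50% in these data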;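 note: plate controls were negative control wells for no effect and 2.5 mM tranylcypromine positive control for full effect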
CYP2C9 inhib = human CYP2C9 inhibition; inhibition, % at 5 µM; actives 20% (n = 96,000); CYP2C9 Supersomes, luciferin-H conversion, luminescence; P11712;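 active = blocking of liver enzyme CYP2C9 beyond about 50% at 5 µM, limit read from the data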
* marks the source's active call; other numbers are inactive results. Rows were chosen to be rich in hits. Some 31% of all compounds tested hit in one or more screens of this group.

SMILES | PLAP activator | CYP2C19 activ | CYP2C9 act | CYP2C19 inhib | CYP2C9 inhib
COC(=O)C1=C(C)NC2=C(C(=O)CCC2)C1c1cccs1 (stereo unspecified) | 0.9 | 0.2 | 0.2 | 79* | 76*
CNC(=O)c1ccsc1NC(=O)c1ccc(Cl)s1 | 1 | 0.2 | 0.3 | 77* | 68*
CC(=O)N(C)C1(c2nnnn2CCOC(=O)Nc2ccc(Cl)cc2)CCCCC1 | 0.8 | 0.1 | 0.5 | 93* | 48
Cc1c(C(=O)NCc2cccnc2)sc2ncn(CC(=O)N3CCCCC3C)c(=O)c12 (stereo unspecified) | 1.1 | 0.9 | 0.8 | 11 | 21
CCNc1nc(Oc2c(Cl)cccc2Cl)cc(C(F)(F)F)n1 | 0.9 | 0.6 | 1.3 | 36 | -25
COc1ccc(C2Nc3ccccc3C(=O)N2Cc2ccccc2)cc1CSc1ccccn1 (stereo unspecified) | 1 | 0.9 | 0.8 | 7 | 23
C#CCOc1nc(OCC#C)nc(OCC#C)n1 | 0.9 | 0.1 | 0.6 | 89* | 40
O=C(Nc1ccc(F)cc1)N1CCC(c2nc3c(nnn3Cc3cccc(Cl)c3)c(=O)[nH]2)CC1 | 1.3 | 0.6 | 0.3 | 35 | 66*
O=C(CSC(=S)N1CCCCC1)N1N=CCC1c1ccccc1 (stereo unspecified) | 1 | 0.6 | 1 | 42 | 2
O=C(NCNC(=O)c1ccccc1)c1ccccc1 | 0.9 | 0.1 | 1 | 94* | -3
O=C(O)CCSc1nc2ccc(Br)cc2[nH]1 | 1.2 | 1.1 | 1 | -12 | -4
O=C(OCc1csc(-c2ccccc2)n1)c1cccs1 | 0.8 | 0.9 | 1.1 | 8 | -5
Cc1ccc(NC(=O)CCn2nc(C)cc2C)cc1 | 1.1 | 0.3 | 1.1 | 74* | -14
CCCS(=O)(=O)n1nc(-c2ccccc2)cc1N | 0.8 | 0.1 | 0.3 | 93* | 67*
COc1ccc(C(=O)N2CCCC2)cc1S(=O)(=O)N1CCOCC1 | 1.2 | 1.2 | 1.3 | -19 | -26
CN1CCN(CCN2CCn3c2nc2ccccc23)CC1 | 1.2 | 0.7 | 1 | 33 | 2
Cc1ccccc1CNC(=O)c1ccc(CSCc2ccccc2)cc1 | 0.9 | 1 | 0.9 | -1 | 6
CC(C)Nc1nc(NC(C)C)nc(Oc2ccc(OCc3ccccc3)nn2)n1 | 1.7 | 0.8 | 0.8 | 16 | 18
CSc1nc(-c2ccco2)nn1S(=O)(=O)c1ccc(C)cc1 | 1 | 0.3 | 0.3 | 68* | 70*
CCOC(=O)C1=C(C)NC(=O)NC1c1ccc(OCC(=O)OC)c(OC)c1 (stereo unspecified) | 1.1 | 0.8 | 0.8 | 18 | 21
Cc1ccc(Sc2c(C)nn(C(=O)c3cccc(S(=O)(=O)N4CCOCC4)c3)c2C)cc1 | 1.9 | 0.5 | 0.2 | 53* | 78*
COc1ccc(C(=O)C2CCN(S(=O)(=O)c3ccc4c(c3)OCCO4)CC2)cc1 | 0.9 | 0 | 0.9 | 98* | 14
O=C(c1ccc(Cl)c(S(=O)(=O)N2CCCC2)c1)N1CCN(c2ccccn2)CC1 | 1 | 0.9 | 0.7 | 11 | 32
CCC(=O)N1CCN(c2cc(C)ccc2C)CC1 | 1.4 | 0.5 | 0.9 | 52* | 7
CN(CCCNC(=O)C1CCC(=O)N1Cc1ccc(F)cc1)c1ccccc1 (stereo unspecified) | 1.3 | 0.8 | 1 | 21 | 3
SMILES | PLAP activator | CYP2C19 activ | CYP2C9 act | CYP2C19 inhib | CYP2C9 inhib
O=C(O)c1cccc(CSc2nnc(Cc3ccccc3)o2)c1 | 1.3 | 1 | 0.9 | -3 | 6
COc1cc(NC(=O)C2CCN(S(=O)(=O)c3ccc(Cl)cc3)CC2)ccc1-n1cnnn1 | 1.4 | 1 | 0.9 | 5 | 9
O=c1cc(-c2ccccc2)c2ccc(O)c(CN3CCCCC3)c2o1 | 1 | 1 | 1.1 | -4 | -8
CCCCSc1nc2sc3c(c2c(=O)[nH]1)CCC3 | 1.3 | 1 | 0.9 | -1 | 12
c1ccc(-c2nc(N3CCCCCC3)nc(-n3ccnc3)n2)cc1 | 1.2 | 0.8 | 1 | 22 | 3
Cc1ccc(SCc2ccc(C(=O)NCc3ccncc3)cc2)cc1 | 0.9 | 0.2 | 0 | 83* | 99*
O=C(c1ccc(Cl)cc1)C1C2C(=O)N(c3ccccc3)C(=O)C2C2CCCN21 (stereo unspecified) | 1.5 | 0.2 | 0.2 | 79* | 78*
c1coc(CNc2nc(N3CCCCC3)nc3ccccc23)c1 | 1.6 | 0.8 | 0.8 | 16 | 24
COC(=O)C1CCCN1S(=O)(=O)c1ccc2ccccc2c1 (stereo unspecified) | 1.3 | 0.6 | 2.7* | 38 | -169
COc1ccc(CC(=O)NC(c2ccccc2)c2ccccc2)cc1S(=O)(=O)N1CCOCC1 | 1.1 | 1.1 | 0.7 | -12 | 27
O=C(CSc1nc(-c2ccccc2)cs1)NCc1ccco1 | 0.9 | 0.7 | 0.9 | 34 | 13
